# A number with no mark means an inactive call. Results filed as inconclusive are left out. A call without a number means that no potency is given here. Active and inactive are the calls of the source. Unless noted, calls come from the whole dose curve; as a rule, active = well fitted curve in the direction sought with a large enough effect in the repeat runs; inconclusive = weak or mixed curves; inactive = no such curve, though single readings can be large; an effect the other way counts as inactive or inconclusive.
# Key:
# [1] = qHTS assay to identify small molecule antagonists of the estrogen receptor alpha (ER-alpha) signaling pathway using the BG1 cell line in the presence of 0.1 nM 17-beta-estradiol - cell viability counter screen (AID 1259241); note: nearly all actives have a fitted effect of over 40% in size
# Method in brief: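 VM7Luc4E2 cells (endogenous ER-alpha, 4×ERE-luciferase), hormone-starved 5 days in charcoal-stripped FBS, were treated with compounds plus 0.1 nM 17beta-estradiol for 22 hr at 37C; viability read in same wells as CellTiter-Fluor live-cell protease fluorescence.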
# [2] = qHTS assay to identify small molecule antagonists of the androgen receptor (AR) signaling pathway using the MDA cell line in the presence of 0.5 nM R1881 - cell viability counter screen (AID 1259242); note: nearly all actives have a fitted effect of over 45% in size
# Method in brief: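 Concentration-response screen of compounds for toxicity in MDA-kb2 reporter cells: 16 hr at 37C with 0.5 nM R1881, endpoint live-cell protease fluorescence measured in the reporter wells.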
# [3] = target: Androgen receptor (Homo sapiens) (UniProt P10275); assay: qHTS assay to identify small molecule antagonists of the androgen receptor (AR) signaling pathway using the MDA cell line in the presence of 0.5 nM R1881 (AID 1259243); note: nearly all actives have a fitted effect of over 50% in size
# Chain of Androgen receptor (Homo sapiens) (P10275 whole entry, looked up): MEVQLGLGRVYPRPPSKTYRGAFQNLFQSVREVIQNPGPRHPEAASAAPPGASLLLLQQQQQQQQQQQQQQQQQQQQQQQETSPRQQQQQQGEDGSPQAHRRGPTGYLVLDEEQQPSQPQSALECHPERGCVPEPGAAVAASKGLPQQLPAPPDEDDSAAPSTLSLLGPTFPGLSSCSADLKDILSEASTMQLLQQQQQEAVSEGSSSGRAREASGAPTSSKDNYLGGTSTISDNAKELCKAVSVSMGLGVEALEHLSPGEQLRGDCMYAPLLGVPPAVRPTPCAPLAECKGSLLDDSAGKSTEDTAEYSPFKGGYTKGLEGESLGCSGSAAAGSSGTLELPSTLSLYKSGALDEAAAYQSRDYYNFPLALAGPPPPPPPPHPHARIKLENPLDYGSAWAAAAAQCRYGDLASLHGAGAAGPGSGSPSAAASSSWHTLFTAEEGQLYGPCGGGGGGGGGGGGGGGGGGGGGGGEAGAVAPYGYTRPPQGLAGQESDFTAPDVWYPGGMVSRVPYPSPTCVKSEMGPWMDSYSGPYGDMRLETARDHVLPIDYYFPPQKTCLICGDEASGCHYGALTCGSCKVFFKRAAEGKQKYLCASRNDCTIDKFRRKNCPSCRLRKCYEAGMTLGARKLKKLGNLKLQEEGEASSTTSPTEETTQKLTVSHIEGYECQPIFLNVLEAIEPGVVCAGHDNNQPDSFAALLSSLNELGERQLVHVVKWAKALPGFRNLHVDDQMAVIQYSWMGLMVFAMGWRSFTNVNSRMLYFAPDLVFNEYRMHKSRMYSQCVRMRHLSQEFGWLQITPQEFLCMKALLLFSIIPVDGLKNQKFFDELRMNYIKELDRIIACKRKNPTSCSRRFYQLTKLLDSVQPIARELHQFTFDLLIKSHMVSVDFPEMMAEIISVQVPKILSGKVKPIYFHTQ
# Method in brief: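 With R1881 held at 0.5 nM (final), compound effects on MMTV-luciferase expression in MDA-kb2 cells were scored by luminescence after a 16 hr, 37C incubation.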
# [4] = qHTS assay to identify small molecule HDAC inhibitors (AID 1259364); note: potency is the fitted concentration of half-maximal effect;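 note: wild-type HCT-116 cells with endogenous class I/II HDAC activity; nearly all actives have a fitted effect of over 45% in size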
# Method in brief: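 Screening used wild-type human colon HCT-116 cells incubated overnight, dosed with compounds for 2 hours, and assayed with a homogeneous luminogenic HDAC I/II reagent for 30 minutes at room temperature.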
# [5] = qHTS assay to identify small molecule HDAC inhibitors - cell viability counter screen (AID 1259365); note: series mostly up to about 92 µM; nearly all actives have a fitted effect of over 50% in size
# Method in brief: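 Wild-type HCT-116 cells were seeded at 1,500 per well, incubated overnight at 37 C, then exposed to compounds in DMSO for 2hr. Viability was read by CellTiter-Glo luminescence after 30min at room temperature.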
# [6] = qHTS assay to identify small molecule agonists of the sonic hedgehog signaling (Shh) pathway - cell viability counter screen (AID 1259366); note: nearly all actives have a fitted effect of over 50% in size
# Method in brief: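 NIH/3T3-derived 3T3 Gli1-Luc cells (stable Gli1-responsive firefly luciferase reporter) were seeded, rested 4 hr at 37 C/5% CO2, then exposed to compounds in DMSO for 24 hr; viability was read by CellTiter-Fluor fluorescence in the same wells.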
# [7] = qHTS assay to identify small molecule antagonists of the sonic hedgehog signaling (Shh) pathway - cell viability counter screen (AID 1259367); note: nearly all actives have a fitted effect of over 55% in size
# Method in brief: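 Conditioned medium drove Shh signaling in 3T3 Gli1-Luc cells exposed to compounds at 37C and 5% CO2. Viability was determined from CellTiter-Fluor fluorescence, with reagent incubated 1 hr after 23 hr of treatment.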
# [8] = qHTS assay to identify small molecule agonists of the sonic hedgehog signaling (Shh) pathway (AID 1259368; calls by dose curve; note: series mostly up to about 92 µM; nearly all actives have a fitted effect of over 15% in size)
# Method in brief: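 Hedgehog pathway agonism scored by increased firefly luciferase luminescence in 3T3Gli1-Luc cells treated 24 hr at 37 C; detection used a 30 min room-temperature reagent incubation.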
# [9] = qHTS assay to identify small molecule agonists of the androgen receptor (AR) signaling pathway in the presence of an antagonist - cell viability counter screen (AID 1259379);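 note: MDA-kb2 human breast cancer cells carrying an MMTV luciferase reporter; series mostly up to about 92 µM; nearly all actives have a fitted effect of over 25% in size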
# Method in brief: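 MDA-kb2 viability measured by CellTiter-Fluor fluorescence in the same wells as the luciferase signal; nilutamide 3.0uM final; 15-point compound titration; 16 hr at 37C.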
# [10] = qHTS assay to identify small molecule agonists of the estrogen receptor beta (ER-beta) signaling pathway - cell viability counter screen (AID 1259380); note: nearly all actives have a fitted effect of over 30% in size; note: potency is the fitted concentration of half-maximal effect
# Method in brief: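 Measured: luminescence from CellTiter-Glo after 30 min at room temperature, added to wells already read for the LiveBLAzer FRET reporter (2 hr substrate); ER-beta-UAS-bla HEK293T cells had 16 hr compound treatment at 37C, 5% CO2.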
# [11] = target: Androgen receptor (Homo sapiens) (UniProt P10275); assay: qHTS assay to identify small molecule agonists of the androgen receptor (AR) signaling pathway in the presence of an antagonist (AID 1259381; calls by dose curve; note: nearly all actives have a fitted effect of over 15% in size)
# Method in brief: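 Luminescent ONE-Glo read, 30min at room temperature, follows 16hr compound exposure (15 concentrations) of MDA-kb2 cells at 37C, 0% CO2, with nilutamide added at 3.0uM final.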
# [12] = qHTS assay to identify small molecule antagonists of the estrogen receptor beta (ER-beta) signaling pathway - cell viability counter screen (AID 1259382); note: series mostly up to about 92 µM; nearly all actives have a fitted effect of over 55% in size
# Method in brief: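 Readout: luminescence, CellTiter-Glo, same wells as bla assay. System: ER-beta-UAS-bla GripTite HEK293T, 2% charcoal-stripped FBS. Exposure: compounds plus 1nM 17-beta-estradiol, 16 hr, 37C.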
# [13] = qHTS assay to identify small molecule agonists or antagonists of the thyroid stimulating hormone receptor (TSHR) signaling pathway - wild type cell line counter screen (AID 1259384; calls by dose curve)
# Method in brief: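 Wild-type HEK293 cells were plated 18 h at 37 C/5% CO2, pin-dosed with compound plus Ro20-1724 medium, held 30 min at room temperature, then given cAMP-d2 and anti-cAMP-cryptate; fluorescence was read after 1 h. Fifteen concentrations, triplicate.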
# [14] = target: Thyrotropin receptor (Homo sapiens) (UniProt P16473); assay: qHTS assay to identify small molecule antagonists of the thyroid stimulating hormone receptor (TSHR) signaling pathway (AID 1259385; calls by dose curve; note: nearly all actives have a fitted effect of over 20% in size)
# Chain of Thyrotropin receptor (Homo sapiens) (P16473 whole entry, looked up): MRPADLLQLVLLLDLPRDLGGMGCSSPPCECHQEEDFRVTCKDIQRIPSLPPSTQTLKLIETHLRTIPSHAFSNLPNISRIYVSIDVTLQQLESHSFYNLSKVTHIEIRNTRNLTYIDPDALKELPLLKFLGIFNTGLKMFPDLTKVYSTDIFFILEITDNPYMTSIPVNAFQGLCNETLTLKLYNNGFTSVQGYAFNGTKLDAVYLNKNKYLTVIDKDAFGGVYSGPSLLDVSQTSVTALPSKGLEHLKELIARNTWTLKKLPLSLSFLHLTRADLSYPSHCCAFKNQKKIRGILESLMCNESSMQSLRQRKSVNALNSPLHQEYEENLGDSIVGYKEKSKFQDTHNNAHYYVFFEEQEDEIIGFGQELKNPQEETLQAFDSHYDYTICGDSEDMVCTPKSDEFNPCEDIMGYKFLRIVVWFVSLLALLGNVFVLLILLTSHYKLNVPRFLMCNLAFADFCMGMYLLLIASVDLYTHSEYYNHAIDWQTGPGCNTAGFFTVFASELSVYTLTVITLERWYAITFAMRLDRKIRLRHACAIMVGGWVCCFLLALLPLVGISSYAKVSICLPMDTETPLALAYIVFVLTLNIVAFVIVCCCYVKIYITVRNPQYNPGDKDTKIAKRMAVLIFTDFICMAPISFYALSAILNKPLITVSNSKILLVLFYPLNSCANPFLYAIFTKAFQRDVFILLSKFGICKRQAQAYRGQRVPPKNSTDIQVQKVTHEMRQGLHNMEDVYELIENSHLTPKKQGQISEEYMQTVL
# Method in brief: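 TSHR-HEK293 cells were plated and held 18 h at 37C/5% CO2, then given compound plus Ro20-1724 and stimulated with TSH at 1.5 ng/mL final. After 30 min at room temperature, cAMP was detected with cAMP-d2/anti-cAMP-cryptate (1 h) by fluorescence.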
# [15] = target: Estrogen receptor (Homo sapiens) (UniProt P03372); assay: qHTS assay to identify small molecule antagonists of the estrogen receptor alpha (ER-alpha) signaling pathway using the BG1 cell line in the presence of 0.1 nM 17-beta-estradiol (AID 1259244); note: nearly all actives have a fitted effect of over 50% in size
# Chain of Estrogen receptor (Homo sapiens) (P03372 whole entry, looked up): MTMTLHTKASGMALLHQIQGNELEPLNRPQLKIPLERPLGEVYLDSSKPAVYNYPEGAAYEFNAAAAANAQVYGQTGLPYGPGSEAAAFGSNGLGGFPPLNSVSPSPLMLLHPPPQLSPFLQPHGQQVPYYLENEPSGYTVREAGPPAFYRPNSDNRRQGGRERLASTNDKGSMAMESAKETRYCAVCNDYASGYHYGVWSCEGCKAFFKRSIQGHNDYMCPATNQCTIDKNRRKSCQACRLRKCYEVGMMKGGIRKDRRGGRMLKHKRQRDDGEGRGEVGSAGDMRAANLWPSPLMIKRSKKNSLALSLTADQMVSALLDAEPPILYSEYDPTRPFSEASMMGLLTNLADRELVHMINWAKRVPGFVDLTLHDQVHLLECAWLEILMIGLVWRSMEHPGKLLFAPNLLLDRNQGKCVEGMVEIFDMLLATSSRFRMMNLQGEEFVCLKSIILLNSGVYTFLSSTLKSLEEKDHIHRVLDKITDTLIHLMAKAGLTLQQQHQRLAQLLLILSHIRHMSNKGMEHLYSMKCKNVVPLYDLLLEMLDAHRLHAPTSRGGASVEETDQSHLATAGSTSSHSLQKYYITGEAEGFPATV
# Method in brief: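 Compounds were tested against 0.1 nM (final) 17beta-estradiol in VM7Luc4E2 cells, which express full-length ER-alpha and an ERE-luciferase reporter; luminescence was recorded following 22 h exposure.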
# [16] = target: Estrogen receptor (Homo sapiens) (UniProt P03372); assay: qHTS assay to identify small molecule agonists of the estrogen receptor alpha (ER-alpha) signaling pathway in the presence of an antagonist (AID 1259383; calls by dose curve; note: nearly all actives have a fitted effect of over 15% in size; note: potency is the fitted concentration of half-maximal effect; for activation: top concentration of the series differs between compounds)
# Method in brief: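 Quantitative HTS confirmation: compounds titrated at 15 concentrations onto estrogen-deprived VM7Luc4E2 cells carrying a four-ERE luciferase construct, with ICI-182,780 present at 10.0nM final. Signal is luminescence after 22hr exposure.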
# [17] = qHTS assay to identify small molecule phospholipidosis (PLD) inducers (AID 1259344; active = well fitted curve in the direction sought with a large enough effect; an effect the other way counts as inactive or inconclusive)
# Method in brief: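 After 4 h attachment on collagen I, HepG2 cells were dosed with compound alongside LipidTOX Red, kept 24 h at 37 C, fixed, and imaged for lamellar phospholipid pits.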
# [18] = qHTS assay to identify small molecule antagonists of the sonic hedgehog signaling (Shh) pathway (AID 1259369; calls by dose curve; note: nearly all actives have a fitted effect of over 45% in size; note: potency is the fitted concentration of half-maximal effect)
# Method in brief: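 NIH/3T3 stable Gli1-Luc clone, 2,000 cells/well, 4hr settle; cpd + conditioned medium 24hr; Luc reagent 30min RT; luminescence.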
# [19] = target: Estrogen receptor beta (Homo sapiens) (UniProt Q92731); assay: qHTS assay to identify small molecule agonists of the estrogen receptor beta (ER-beta) signaling pathway (AID 1259377; active = well fitted activation curve with a large enough effect in the signal ratio in the repeat runs, not every such curve was filed as active; the % refers to the signal ratio)
# Chain of Estrogen receptor beta (Homo sapiens) (Q92731 whole entry, looked up): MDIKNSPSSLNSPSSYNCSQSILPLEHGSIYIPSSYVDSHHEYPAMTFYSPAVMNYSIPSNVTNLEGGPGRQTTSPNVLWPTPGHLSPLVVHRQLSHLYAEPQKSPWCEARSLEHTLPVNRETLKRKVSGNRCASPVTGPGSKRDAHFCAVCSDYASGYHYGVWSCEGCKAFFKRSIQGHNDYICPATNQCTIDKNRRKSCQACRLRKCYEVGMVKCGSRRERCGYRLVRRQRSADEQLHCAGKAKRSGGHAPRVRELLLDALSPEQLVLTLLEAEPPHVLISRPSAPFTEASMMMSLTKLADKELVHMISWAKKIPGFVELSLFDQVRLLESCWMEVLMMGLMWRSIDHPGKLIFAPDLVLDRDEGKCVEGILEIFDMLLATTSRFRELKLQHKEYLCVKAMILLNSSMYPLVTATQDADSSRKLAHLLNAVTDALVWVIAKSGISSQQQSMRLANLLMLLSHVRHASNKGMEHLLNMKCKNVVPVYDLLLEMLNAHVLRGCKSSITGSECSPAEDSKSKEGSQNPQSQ
# Method in brief: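 ER-beta-UAS-bla HEK293T (GripTite) cells carrying a UAS-driven beta-lactamase reporter, in medium with 2% charcoal-stripped FBS, were exposed to compounds for 16 hr at 37C; LiveBLAzer B/G FRET substrate was then added and fluorescence read after 2 hours at room temperature.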
# [20] = target: Estrogen receptor beta (Homo sapiens) (UniProt Q92731); assay: qHTS assay to identify small molecule antagonists of the estrogen receptor beta (ER-beta) signaling pathway (AID 1259378; active = well fitted inhibition curve with a large enough effect in the signal ratio in the repeat runs, not every such curve was filed as active; the % refers to the signal ratio)
# Method in brief: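 ER-beta-UAS-bla HEK293T (GripTite) cells in 2% charcoal-stripped FBS medium were preincubated 6 hr at 37C, dosed with compound, then stimulated with 1 nM E2 (final) for 16 hr; beta-lactamase reporter read by B/G FRET fluorescence after 2 hr substrate loading.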
SMILES,outcome [1],outcome [2],Potency [3],Potency [4],outcome [5],Potency [6],Potency [7],outcome [8],Potency [9],Potency [10],Potency [11],Potency [12],Potency [13],Potency [14],Potency [15],Potency [16],outcome [17],Potency [18],outcome [19],Potency [20]
CC1(C)COP(Oc2ccccc2)OC1,inactive,inactive,inactive,inactive,inactive,inactive,inactive,inactive,inactive,inactive,inactive,inactive,inactive,inactive,–,–,–,–,–,–
CC(Oc1ccc(Oc2ncc(C(F)(F)F)cc2Cl)cc1)C(=O)O (stereo not drawn),inactive,inactive,inactive,inactive,–,inactive,inactive,inactive,inactive,17.2 µM (active),inactive,–,inactive,inactive,inactive,inactive,–,–,–,–
CC(=O)[C@H]1CC[C@H]2[C@@H]3CC[C@H]4C[C@H](O)CC[C@]4(C)[C@H]3C(=O)C[C@]12C,inactive,inactive,–,inactive,inactive,inactive,inactive,inactive,inactive,–,–,inactive,–,–,inactive,inactive,inactive,inactive,inactive,inactive
c1cc2c(c(N3CCNCC3)c1)OCCO2,inactive,inactive,–,inactive,inactive,inactive,inactive,inactive,inactive,inactive,inactive,inactive,inactive,inactive,inactive,inactive,inactive,inactive,–,inactive
CNNC,inactive,inactive,–,inactive,inactive,inactive,inactive,inactive,inactive,inactive,–,inactive,–,–,inactive,inactive,–,inactive,–,inactive
c1coc(-c2nc3ccccc3[nH]2)c1,inactive,inactive,–,0.611 µM (active),inactive,inactive,inactive,inactive,inactive,–,–,inactive,inactive,inactive,inactive,7.7 µM (active),–,inactive,–,inactive
O=NN1CCN(N=O)CC1,inactive,inactive,–,inactive,inactive,inactive,inactive,inactive,inactive,inactive,–,inactive,inactive,inactive,inactive,inactive,–,inactive,–,inactive
CC1(C)C(=O)NC(=O)NC1=O,inactive,inactive,–,inactive,inactive,inactive,inactive,inactive,inactive,inactive,–,inactive,inactive,–,inactive,inactive,–,inactive,–,inactive
CN1CCC(N(Cc2ccccc2)c2ccccc2)CC1,inactive,inactive,–,inactive,inactive,inactive,inactive,inactive,inactive,13.3 µM (active),–,–,inactive,–,inactive,inactive,–,18.8 µM (active),inactive,–
O=C1CN2CCOC2(c2ccccc2Cl)c2cc(Cl)ccc2N1 (stereo not drawn),inactive,inactive,–,inactive,inactive,inactive,inactive,inactive,inactive,inactive,–,inactive,inactive,inactive,inactive,inactive,–,inactive,–,–
C=CC1CC=CCC1 (stereo not drawn),inactive,inactive,–,inactive,inactive,inactive,inactive,inactive,inactive,inactive,–,–,inactive,–,inactive,inactive,–,inactive,–,inactive
COc1cc(OC)nc(NC(=O)NS(=O)(=O)c2ncccc2OCC(F)(F)F)n1,inactive,inactive,–,inactive,inactive,inactive,inactive,inactive,inactive,–,–,inactive,inactive,inactive,inactive,inactive,–,inactive,–,inactive
C=C(C)[C@@H]1CC=C(C=O)CC1,inactive,inactive,–,inactive,inactive,inactive,inactive,inactive,inactive,inactive,–,inactive,inactive,inactive,inactive,inactive,–,inactive,–,–
Nc1ccccc1Cl,inactive,inactive,–,inactive,inactive,inactive,inactive,inactive,inactive,inactive,inactive,inactive,inactive,inactive,inactive,inactive,–,inactive,–,inactive
N#CCCC#N,inactive,inactive,–,inactive,inactive,inactive,inactive,inactive,inactive,inactive,–,inactive,–,–,inactive,inactive,–,inactive,inactive,inactive
C1CCC(C2CCCCC2)CC1,inactive,inactive,–,inactive,inactive,inactive,inactive,inactive,inactive,–,–,–,inactive,inactive,inactive,inactive,–,inactive,inactive,inactive
N#CCNCC#N,inactive,inactive,–,inactive,inactive,inactive,inactive,inactive,inactive,inactive,–,inactive,inactive,inactive,inactive,inactive,–,inactive,inactive,inactive
